# Data from PubChem BioAssay (NCI).
# This is part of a sample that, as a whole, favours compounds with a hit. Of some 79,000 tested, about 15% had one in any assay. Values without a mark were called inactive. Activity calls are given as the source filed them. Rule as the data show it: active = growth inhibition above about 70%; inactive = the rest.
# What was measured:
# [1] = NCI Yeast Anticancer Drug Screen. Data for the rad50 strain (AID 155);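 also: 0% = growth of vehicle-only cultures of the same strain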; conditions: S. cerevisiae rad50 strain growth inhibition, active compounds read high
# Method in brief: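 Readout: growth inhibition relative to vehicle-treated cultures. Compound exposure was carried out in a genetically defined yeast strain deficient in DNA damage repair.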
# [2] = NCI Yeast Anticancer Drug Screen. Data for the mec2-1 strain (AID 157); conditions: S. cerevisiae mec2-1 strain, active compounds read high
# Method in brief: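 Vehicle-treated cultures served as reference for growth inhibition of compound-exposed mec2-1 yeast.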
# [3] = NCI Yeast Anticancer Drug Screen. Data for the sgs1 mgt1 strain (AID 161);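 also: 0% = growth of cultures given vehicle only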; conditions: S. cerevisiae sgs1 mgt1 strain, active compounds read high
# Method in brief: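 Genetically altered yeast, compound exposure, growth inhibition relative to vehicle.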
# [4] = NCI Yeast Anticancer Drug Screen. Data for the cln2 rad14 strain (AID 165);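 also: 0% = growth equal to vehicle treated cultures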; conditions: S. cerevisiae cln2 rad14 strain, active compounds read high
# Method in brief: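 Each compound was tested on cln2 rad14 yeast. Inhibition of growth was calculated against vehicle-exposed controls.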
# [5] = NCI Yeast Anticancer Drug Screen. Data for the bub3 strain (AID 167); conditions: S. cerevisiae bub3 mutant strain, active compounds read high
# Method in brief: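 Readout: yeast growth inhibition, expressed relative to vehicle-only wells. The test organism is a mutant strain from a panel with lesions in DNA repair or checkpoint genes.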
# [6] = NCI Yeast Anticancer Drug Screen. Data for the mlh1 rad18 strain (AID 175); conditions: S. cerevisiae mlh1 rad18 strain growth inhibition, active compounds read high
# Method in brief: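 Vehicle-treated cultures served as the reference for growth inhibition in a yeast strain carrying DNA damage repair alterations exposed to each compound.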
# [7] = at 5.0 µM (retest, dose inferred, filed as 0.5)
# [8] = at 50.0 µM (retest, dose inferred, filed as 5.0)
Structure (SMILES),"growth inhibition [1, 7]","growth inhibition [1, 8]",growth inhibition ([1]; at 50.0 µM),"growth inhibition [2, 7]","growth inhibition [2, 8]",growth inhibition ([2]; at 50.0 µM),"growth inhibition [3, 7]","growth inhibition [3, 8]",growth inhibition ([3]; at 50.0 µM),"growth inhibition [4, 7]","growth inhibition [4, 8]",growth inhibition ([4]; at 50.0 µM),"growth inhibition [5, 7]","growth inhibition [5, 8]",growth inhibition ([5]; at 50.0 µM),"growth inhibition [6, 7]","growth inhibition [6, 8]",growth inhibition ([6]; at 50.0 µM)
CCCCCN(CCCCC)CC(O)c1cccc2cc(Cl)ccc12 (configuration not stated),-1%,98% (active),99.5% (active),-1%,98% (active),99.7% (active),4%,99% (active),99.6% (active),-4%,99% (active),99.5% (active),2%,99% (active),99.5% (active),0%,99% (active),99.6% (active)
CCCCNCCC(SSSC(CCNCCCC)c1ccc(Cl)cc1)c1ccc(Cl)cc1 (configuration not stated),26%,97% (active),95.2% (active),-74%,98% (active),52.5%,20%,99% (active),98.4% (active),17%,97% (active),20.1%,25%,98% (active),52.2%,26%,98% (active),97.7% (active)
N=C(N)c1ccc(/C=C/c2ccc(C(=N)N)cc2)cc1,69%,80% (active),85.8% (active),59%,91% (active),81% (active),57%,87% (active),74% (active),75% (active),84% (active),67.6%,82% (active),94% (active),87.5% (active),90% (active),95% (active),90.2% (active)
Cc1ccc(N2C(N)=C(C#N)C(C#N)(C#N)C2c2ccccc2)cc1 (configuration not stated),22%,70% (active),31.1%,26%,82% (active),38.1%,20%,51%,55%,14%,41%,24.4%,25%,50%,64.7%,25%,88% (active),90.5% (active)
CCCCCCc1c(Cl)nc(Cl)nc1Cl,-1%,56%,65.8%,1%,43%,26.2%,-6%,41%,63.5%,0%,15%,-46.6%,-1%,33%,25.1%,-2%,66%,87.2% (active)
O=C(c1ccccc1)N1CCCCC1,-1%,33%,81.5% (active),0%,5%,-1.55%,-2%,3%,23.9%,2%,3%,48%,-2%,3%,15.5%,0%,6%,47%
Clc1ccc(SSN2CCOCC2)cc1,7%,84% (active),98.5% (active),-2%,80% (active),98.9% (active),1%,98% (active),98.9% (active),-2%,40%,61.3%,4%,92% (active),98.5% (active),0%,96% (active),97.2% (active)
N#CSCC(=O)c1ccc2ccccc2c1,67%,99% (active),90.8% (active),71% (active),99% (active),92.1% (active),97% (active),99% (active),93.5% (active),68%,98% (active),91% (active),97% (active),98% (active),90.5% (active),57%,99% (active),91.3% (active)
O=[N+]([O-])/C=C/C=C/c1ccco1,-1%,98% (active),99.6% (active),3%,99% (active),64.2%,6%,94% (active),97.2% (active),2%,99% (active),99.1% (active),7%,98% (active),99.1% (active),-5%,98% (active),95.8% (active)
Cc1nc(C)c(C(=O)NNC(=O)C[N+](C)(C)C)cc1C(=O)NNC(=O)C[N+](C)(C)C,66%,8%,-23.2%,18%,7%,-8.4%,-36%,-29%,5.8%,-2%,-4%,7.2%,-20%,8%,-15.2%,17%,14%,-25.4%
CCC1C(c2cccc(OC)c2O)c2cc3c(cc2OC1N1CCCC1)OCO3 (configuration not stated),21%,43%,-66.2%,22%,19%,-19.7%,26%,25%,-52.7%,31%,45%,-28.6%,17%,26%,-5.3%,22%,63%,-29.7%
c1ccc(CC(Cc2ccccc2)c2cccnc2)cc1,18%,84% (active),98.7% (active),21%,62%,98.3% (active),35%,89% (active),98.7% (active),34%,66%,97.9% (active),43%,88% (active),99% (active),25%,84% (active),98.3% (active)
CCCCCNC(=O)c1ccc(Cl)c(Cl)c1,6%,49%,64.8%,5%,45%,28.4%,7%,63%,83.2% (active),16%,41%,33.5%,10%,59%,64.9%,1%,62%,64.6%
Clc1ccc2c(NC3CCC(N4CCCCC4)CC3)ccnc2c1 (configuration not stated),99% (active),97% (active),-13.2%,90% (active),97% (active),-25.6%,93% (active),98% (active),-24.1%,76% (active),97% (active),27.1%,94% (active),97% (active),-79.4%,98% (active),97% (active),-16%
COc1ccc(N2C(=O)C(=O)C(C(C)=O)C2=O)cc1 (configuration not stated),-1%,0%,99.2% (active),-2%,6%,99.3% (active),1%,2%,99.4% (active),-4%,7%,99% (active),1%,3%,99.3% (active),-8%,4%,99.2% (active)
c1ccc([P+](C[P+](c2ccccc2)(c2ccccc2)c2ccccc2)(c2ccccc2)c2ccccc2)cc1,98% (active),99% (active),47.4%,98% (active),100% (active),99.5% (active),98% (active),99% (active),58.4%,97% (active),99% (active),99.4% (active),98% (active),99% (active),99.7% (active),98% (active),99% (active),99.5% (active)
CN(/N=C\c1ccc2ccccc2c1)C1=NCCCN1,97% (active),68%,56.8%,99% (active),67%,33.6%,98% (active),56%,49.6%,97% (active),66%,7.7%,98% (active),96% (active),99.2% (active),97% (active),79% (active),60.9%
c1ccc([P+](c2ccccc2)(c2ccccc2)C2c3ccccc3-c3ccccc32)cc1,68%,98% (active),91.2% (active),55%,98% (active),92.8% (active),86% (active),99% (active),89.5% (active),31%,97% (active),88.5% (active),57%,99% (active),86.5% (active),69%,98% (active),86.2% (active)
CCN(C(=O)c1ccccc1C)C(c1ccccc1)P(=O)(c1ccccc1)c1ccccc1 (configuration not stated),61%,99% (active),78.6% (active),67%,98% (active),86.3% (active),28%,98% (active),87.7% (active),54%,98% (active),53.8%,61%,96% (active),87.2% (active),61%,99% (active),84.7% (active)
